Most compounds without a hit are left out; they make up all but 3.9% or so of the library.
PLCb3 inh: human PLC-beta3 inhibitors, primary screen, biochemical, fluorescence | 1-phosphatidylinositol 4,5-bisphosphate phosphodiesterase beta-3 (Homo sapiens), Q01970 | Purified PLC-beta3, fluorogenic substrate | inhibition, % at 12.2 µM | actives 0.18% (n = 370,000) | AID 720704, 2013; in the data active = inhibition above about 11%;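 also: 0% = median of compound wells on plate and 100% = full blocker control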
HGIII-sPLA2 inh: human group III sPLA2 inhibitors, primary screen, biochemical, QFRET, BODIPY PC-A2 liposome substrate | AID 743126, 2013 | Group 3 secretory phospholipase A2 (Homo sapiens), Q9NZ20 | inhibition, % at 12.2 µM | QFRET BODIPY PC-A2 liposome hydrolysis, fluorescence | actives 0.56% (n = 370,000);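 active = inhibition above mean plus 3 SD of compounds lying within the high and low control bounds, cut at about 19% in these data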;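 also: 0% = median of test compound wells and 100% = no enzyme DMSO wells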
PLC-gamma1 inh: PLC-gamma1 enzyme inhibitors, primary screen, biochemical, fluorescence, purified enzyme | 1-phosphatidylinositol 4,5-bisphosphate phosphodiesterase gamma-1 (Homo sapiens), P19174 | fluorogenic substrate | inhibition, % at 12.2 µM | actives 0.84% (n = 370,000); in the data active = inhibition above about 9.5%
AHR activator: AHR activators, primary screen, cell-based, luminescence, luciferase reporter, human; AHR-responsive luciferase reporter cells; actives 2.5% (n = 320,000); Aryl hydrocarbon receptor (Homo sapiens), P35869; AID 2796, 2010; activation, % at 5 µM; in the data active = activation above about 47%;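 also: 0% = vehicle wells and 100% = reference agonist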
CR mimetic SO: reduction of superoxide in aged yeast, primary screen, HTS. S. cerevisiae aged cells, superoxide DHE fluorescence; hits give low values. superoxide response (% of plate mean), % at 10 µM. actives 0.18% (n = 330,000). AID 2690, 2010;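 active = superoxide response under a set limit, about three screen SD below normal, cut at about 65% in these data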;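 also: yeast aged for seven days with compound at 30 °C before DHE staining; 100% = average MFI of all compound-treated wells on the plate with controls excluded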
HIF act: HIF pathway transcriptional activators, primary screen, cell-based, U2OS HRE-luciferase, luminescence; actives 0.32% (n = 300,000); activation, % at 7.5 µM (by protocol); U2OS HRE-luciferase reporter; normalized: DMSO 0%, desferrioxamine 100%;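 active = mean activation of at least 10% of the iron chelator positive control signal, with at least half of replicates also reaching 10%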
Numbers without * were called inactive.

How did Cc1ccc(S(=O)(=O)N2[C@@H](c3ccc(C(C)C)cc3)C(C(=O)O)=C[C@H]2C(C)(C)C)cc1 do in these assays?
PLCb3 inh: -4; HGIII-sPLA2 inh: -23; PLC-gamma1 inh: -1; AHR activator: -1; CR mimetic SO: 101

What do the screens show for `Cc1c(Cl)cccc1NC(=S)NCCC(c1ccccc1)c1ccccc1`?
PLCb3 inh: -1; HGIII-sPLA2 inh: -12; PLC-gamma1 inh: 10*; AHR activator: 0; CR mimetic SO: 91; HIF act: -2

Results for CCOC(=O)N1CCC(N2CC34C=CC(O3)C(C(=O)Nc3ccc(C)cc3)C4C2=O)CC1 (configuration not stated) ?
PLCb3 inh: -1; HGIII-sPLA2 inh: 3; PLC-gamma1 inh: -1; AHR activator: 77*; CR mimetic SO: 95; HIF act: 0

What do the screens show for `O=C(Nc1ccc(F)cc1)OCc1cn(Cc2ccccc2Cl)nn1`?
PLCb3 inh: 0; HGIII-sPLA2 inh: -15; PLC-gamma1 inh: -2

Results for CC(C)(C)c1ccc(S(=O)(=O)N2CC(C(=O)O)Oc3ccc(Cl)cc32)cc1 (configuration not stated) ?
PLCb3 inh: -2; HGIII-sPLA2 inh: -45; PLC-gamma1 inh: 0; AHR activator: 3; CR mimetic SO: 105; HIF act: -1

What do the screens show for `NC(=S)N/N=C/c1ccccc1[N+](=O)[O-]`?
PLCb3 inh: 3; HGIII-sPLA2 inh: 12; PLC-gamma1 inh: -1; AHR activator: 0; CR mimetic SO: 103; HIF act: 0

What do the screens show for `Cc1cccc(CN[C@@H]2CC[C@@]34CCCN3C(=O)CCC[C@H]4C2)c1`?
PLCb3 inh: 0; HGIII-sPLA2 inh: 6; PLC-gamma1 inh: 2

What do the screens show for `CC(=O)Nc1ccc(Nc2nnc(-c3ccc(C)c(S(=O)(=O)NCCO)c3)c3ccccc23)cc1`?
PLCb3 inh: -56; HGIII-sPLA2 inh: -6; PLC-gamma1 inh: -18; CR mimetic SO: 101; HIF act: 1

What do the screens show for `C=CCc1cccc(OC)c1OCCOCCn1ccnc1`?
PLCb3 inh: 8; HGIII-sPLA2 inh: -20; PLC-gamma1 inh: 6; AHR activator: 73*; CR mimetic SO: 102; HIF act: 0

How did CC(=O)Nc1sc(C)c(C)c1C(=O)OCC(=O)NCc1ccc(Cl)cc1 do in these assays?
PLCb3 inh: -4; HGIII-sPLA2 inh: 4; PLC-gamma1 inh: 12*; AHR activator: 3; CR mimetic SO: 97

What do the screens show for `COC(=O)c1c(C)noc1-c1snnc1C`?
PLCb3 inh: -9; HGIII-sPLA2 inh: 11; PLC-gamma1 inh: 0; AHR activator: -2; CR mimetic SO: 107; HIF act: 1

Results for O=C(O)c1cc2c(cc1NC(=O)c1ccccc1C(F)(F)F)OCCCO2 ?
PLCb3 inh: -10; HGIII-sPLA2 inh: -7; PLC-gamma1 inh: -4; AHR activator: -2; CR mimetic SO: 111; HIF act: 0

How did C#CCNC(=O)C[C@@H]1C(=O)N(CCc2ccc(Cl)cc2)C2=CCCCC[C@]21C(=O)OC do in these assays?
PLCb3 inh: 1; HGIII-sPLA2 inh: -7; PLC-gamma1 inh: 0

Results for CCOC(=O)c1c(C)[nH]c2ccc(O)cc12 ?
PLCb3 inh: 0; HGIII-sPLA2 inh: -1; PLC-gamma1 inh: -3; AHR activator: 65*; CR mimetic SO: 99; HIF act: 1

What do the screens show for `O=C(CCl)Nc1ccc(C(=O)NCC2COc3ccccc3O2)cc1` (configuration not stated)?
PLCb3 inh: 0; HGIII-sPLA2 inh: 0; PLC-gamma1 inh: -3

What do the screens show for `COc1ccccc1OCc1cc(C(=O)N(C)CCC2CCCCO2)no1` (configuration not stated)?
PLCb3 inh: -5; HGIII-sPLA2 inh: 1; PLC-gamma1 inh: 1; AHR activator: 53*; CR mimetic SO: 97; HIF act: 3

What do the screens show for `COc1ccccc1C(O)Cc1nc2ccccc2n1C` (configuration not stated)?
PLCb3 inh: -1; HGIII-sPLA2 inh: 5; PLC-gamma1 inh: 4; AHR activator: 2; CR mimetic SO: 107; HIF act: 1

How did O=C(N/N=C/c1cccnc1)C12CC3CC(CC(C3)C1)C2 do in these assays?
PLCb3 inh: 5; HGIII-sPLA2 inh: -2; PLC-gamma1 inh: 0; AHR activator: 9; CR mimetic SO: 114; HIF act: 0

What do the screens show for `Cc1ccc(NC(=O)c2sccc2-n2cccc2)c(C)c1`?
PLCb3 inh: -1; HGIII-sPLA2 inh: 5; PLC-gamma1 inh: -1; AHR activator: 11; CR mimetic SO: 83; HIF act: -1

How did O=C(O)c1ccccc1C(=O)N1N=C2/C(=C/c3cccc([N+](=O)[O-])c3)CCCC2C1c1cccc([N+](=O)[O-])c1 (configuration not stated) do in these assays?
PLCb3 inh: 4; HGIII-sPLA2 inh: -19; PLC-gamma1 inh: 0; AHR activator: 6; CR mimetic SO: 109; HIF act: 0

What do the screens show for `Cc1ccc(Nc2nc(C(=O)NCc3ccco3)cs2)cc1`?
PLCb3 inh: -4; HGIII-sPLA2 inh: -22; PLC-gamma1 inh: -1; AHR activator: 52*; CR mimetic SO: 98; HIF act: 1

What do the screens show for `O=C(N/N=C/c1ccc(O)cc1)c1cncc(Br)c1`?
PLCb3 inh: -9; HGIII-sPLA2 inh: -7; PLC-gamma1 inh: -3; AHR activator: 19; CR mimetic SO: 97; HIF act: -1

What do the screens show for `NC(CCc1ccccc1)c1csc(NC(=O)NCC2CCCCC2)n1` (configuration not stated)?
PLCb3 inh: 4; HGIII-sPLA2 inh: 8; PLC-gamma1 inh: 7

How did CCOc1ccc(NC(=O)c2cc(S(=O)(=O)N3CCCCC3)c[nH]2)cc1 do in these assays?
PLCb3 inh: 1; HGIII-sPLA2 inh: 12; PLC-gamma1 inh: 0; AHR activator: 48*; CR mimetic SO: 97; HIF act: 0

Results for CCOc1ccccc1NC(=O)/C=C/c1ccccc1[N+](=O)[O-] ?
PLCb3 inh: 4; HGIII-sPLA2 inh: 1; PLC-gamma1 inh: 1; AHR activator: 63*; CR mimetic SO: 96; HIF act: 1

Results for C/C(=N/Nc1ccnc2cc(Cl)ccc12)c1ccc(O)cc1 ?
PLCb3 inh: -21; HGIII-sPLA2 inh: -11; PLC-gamma1 inh: -15; AHR activator: 56*; CR mimetic SO: 106; HIF act: 1

What do the screens show for `CC1(C(=O)Nc2cccc(Oc3ccccc3)c2)CCN1Cc1cccc2c1OCO2` (configuration not stated)?
PLCb3 inh: -3; HGIII-sPLA2 inh: 11; PLC-gamma1 inh: 1

Results for Cc1ccc(CCNC(=O)C2CCC(=O)N(Cc3ccccc3F)C2)o1 (configuration not stated) ?
PLCb3 inh: -7; HGIII-sPLA2 inh: -6; PLC-gamma1 inh: -1; AHR activator: 7; CR mimetic SO: 104; HIF act: 2

High-throughput results: PubChem, several laboratories
